Reference: PubChem BioAssay (NCI)
This is part of a sample that, as a whole, favours compounds with a hit. Of some 79,000 tested, about 15% had one in any assay. Activity calls are given as the source filed them. No stated cut-off is given here; in the data, active means growth inhibition above about 70%; inactive means the rest.

What was measured:
[1] = NCI Yeast Anticancer Drug Screen. Data for the rad52 strain (AID 147);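 further: 0% = growth of vehicle-treated control cultures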; conditions: S. cerevisiae rad52 mutant growth inhibition, stronger effect = higher value
Summary of the method: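 Genetically altered yeast (DNA damage repair defect) treated with compound; inhibition calculated relative to vehicle.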

[2] = NCI Yeast Anticancer Drug Screen. Data for the wt1 strain (AID 149);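 further: 0% = growth of vehicle-treated wt1 cultures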; conditions: S. cerevisiae wt1 strain (SPY 50644) growth inhibition, stronger effect = higher value
Summary of the method: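 Readout: yeast growth inhibition, normalised to vehicle controls, in the wt1 strain exposed to test compounds.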

[3] = NCI Yeast Anticancer Drug Screen. Data for the rad50EPP+ strain (AID 151);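 further: 0% = growth of vehicle-treated control cultures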; conditions: S. cerevisiae rad50 mutant strain, stronger effect = higher value
Summary of the method: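 Strain rad50EPP+; compound exposure; % growth inhibition vs vehicle.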

[4] = NCI Yeast Anticancer Drug Screen. Data for the mgt1 strain (AID 153); conditions: S. cerevisiae mgt1 mutant growth inhibition, stronger effect = higher value
Summary of the method: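 Read-out: yeast growth inhibition vs vehicle control. Strain mgt1, drawn from a panel altered in DNA damage repair or cell cycle control.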

[5] = NCI Yeast Anticancer Drug Screen. Data for the rad50 strain (AID 155);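 further: 0% = growth of vehicle-only cultures of the same strain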; conditions: S. cerevisiae rad50 strain growth inhibition, stronger effect = higher value
Summary of the method: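 Compounds were tested on a yeast strain with an engineered DNA damage repair alteration; the reported value is growth inhibition normalised to vehicle treatment.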

[6] = NCI Yeast Anticancer Drug Screen. Data for the mec2-1 strain (AID 157); conditions: S. cerevisiae mec2-1 strain, stronger effect = higher value
Summary of the method: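 Cells of the genetically defined mec2-1 yeast strain are incubated with test compound. Inhibition of growth is calculated against vehicle-treated controls.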

[7] = NCI Yeast Anticancer Drug Screen. Data for the rad14 strain (AID 159);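 further: 0% = growth of vehicle-treated control cultures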; conditions: S. cerevisiae rad14 strain growth inhibition, stronger effect = higher value
Summary of the method: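 Compound-treated yeast with a defined DNA-repair lesion; growth inhibition normalised to vehicle-treated cultures.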

[8] = NCI Yeast Anticancer Drug Screen. Data for the sgs1 mgt1 strain (AID 161);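 further: 0% = growth of cultures given vehicle only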; conditions: S. cerevisiae sgs1 mgt1 strain, stronger effect = higher value
Summary of the method: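 Read-out: growth inhibition vs vehicle controls. Cells: mutant yeast strain deficient in DNA damage repair.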

[9] = NCI Yeast Anticancer Drug Screen. Data for the CLN2oe strain (AID 163);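 further: 0% = growth of vehicle-only control cultures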; conditions: S. cerevisiae CLN2oe strain, stronger effect = higher value
Summary of the method: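 Strain altered in cell-cycle control, incubated with compound; growth compared to solvent-treated controls.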

[10] = NCI Yeast Anticancer Drug Screen. Data for the cln2 rad14 strain (AID 165);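 further: 0% = growth equal to vehicle treated cultures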; conditions: S. cerevisiae cln2 rad14 strain, stronger effect = higher value
Summary of the method: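 The screen exposed genetically defined yeast (cln2 rad14) to test compounds and scored growth inhibition relative to vehicle-treated controls.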

[11] = NCI Yeast Anticancer Drug Screen. Data for the bub3 strain (AID 167); conditions: S. cerevisiae bub3 mutant strain, stronger effect = higher value
Summary of the method: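 Growth of a checkpoint-deficient yeast mutant is measured after compound exposure. Values represent inhibition relative to vehicle.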

[12] = NCI Yeast Anticancer Drug Screen. Data for the wt2 strain (AID 169);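 further: 0% = growth of vehicle-treated yeast cultures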; conditions: S. cerevisiae wt2 strain growth inhibition, stronger effect = higher value
Summary of the method: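 Steps: yeast strain treated with compound; growth recorded; inhibition calculated relative to cultures given vehicle alone.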

[13] = NCI Yeast Anticancer Drug Screen. Data for the mlh1 strain (AID 171);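 further: 0% = growth of vehicle-treated control cultures of the same strain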; conditions: S. cerevisiae mlh1 strain growth inhibition, stronger effect = higher value
Summary of the method: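 Yeast screen: mutant strain plus compound, growth scored against vehicle control wells.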

[14] = NCI Yeast Anticancer Drug Screen. Data for the sgs1 strain (AID 173);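 further: 0% = growth of vehicle-only control cultures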; conditions: S. cerevisiae sgs1 mutant, stronger effect = higher value
Summary of the method: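 Inhibition of yeast growth served as the measure. The mutant strain was treated with each compound, and growth was normalised to cultures receiving vehicle alone.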

[15] = NCI Yeast Anticancer Drug Screen. Data for the mlh1 rad18 strain (AID 175); conditions: S. cerevisiae mlh1 rad18 strain growth inhibition, stronger effect = higher value
Summary of the method: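 Compound-treated yeast growth, normalised to vehicle controls. Strain bears defined DNA repair mutations.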

[16] = NCI Yeast Anticancer Drug Screen. Data for the rad18 strain (AID 177); conditions: S. cerevisiae rad18 mutant growth inhibition, stronger effect = higher value
Summary of the method: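 Inhibition values reflect reduced yeast growth compared with vehicle-treated controls, using a strain engineered with a DNA damage repair defect.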

[17] = at 5.0 µM (retest, dose inferred, filed as 0.5)
[18] = at 50.0 µM (retest, dose inferred, filed as 5.0)

Measured: growth inhibition

CC(C)(CCCCC(C)(C)[N+](C)(C)C)[N+](C)(C)C
active: [5]; at 50.0 µM 85.2% | [6]; at 50.0 µM 88.5% | [8]; at 50.0 µM 89.1% | [10]; at 50.0 µM 87.2% | [11]; [18] 98% | [11]; at 50.0 µM 85.5% | [15]; at 50.0 µM 91.5%
inactive: [1]; at 1.2 µM -4% | [1]; at 3.7 µM -6% | [1]; at 11.0 µM -5% | [1]; at 33.0 µM -10% | [1]; at 100.0 µM -1% | [2]; at 1.2 µM -2% | [2]; at 3.7 µM 0% | [2]; at 11.0 µM -1% | [2]; at 33.0 µM -1% | [2]; at 100.0 µM 1% | [3]; at 1.2 µM -3% | [3]; at 3.7 µM -4% | [3]; at 11.0 µM 0% | [3]; at 33.0 µM -1% | [3]; at 100.0 µM -2% | [4]; at 1.2 µM -4% | [4]; at 3.7 µM -3% | [4]; at 11.0 µM -4% | [4]; at 33.0 µM -16% | [4]; at 100.0 µM -2% | [5]; at 1.2 µM -10% | [5]; at 3.7 µM -18% | [5]; [17] 4% | [5]; at 11.0 µM -25% | [5]; at 33.0 µM -4% | [5]; [18] 54% | [5]; at 100.0 µM -2% | [6]; at 1.2 µM 0% | [6]; at 3.7 µM 1% | [6]; [17] 21% | [6]; at 11.0 µM 0% | [6]; at 33.0 µM 1% | [6]; [18] 42% | [6]; at 100.0 µM -1% | [7]; at 1.2 µM -2% | [7]; at 3.7 µM -2% | [7]; at 11.0 µM -4% | [7]; at 33.0 µM -4% | [7]; at 100.0 µM -2% | [8]; [17] 0% | [8]; [18] 31% | [9]; at 1.2 µM -4% | [9]; at 3.7 µM -2% | [9]; at 11.0 µM 2% | [9]; at 33.0 µM -3% | [9]; at 100.0 µM -1% | [10]; [17] 44% | [10]; [18] 52% | [11]; at 1.2 µM -1% | [11]; at 3.7 µM 0% | [11]; [17] -1% | [11]; at 11.0 µM -1% | [11]; at 33.0 µM 0% | [11]; at 100.0 µM 0% | [12]; at 1.2 µM -2% | [12]; at 3.7 µM -2% | [12]; at 11.0 µM -5% | [12]; at 33.0 µM -5% | [12]; at 100.0 µM -1% | [13]; at 1.2 µM 1% | [13]; at 3.7 µM 1% | [13]; at 11.0 µM 0% | [13]; at 33.0 µM 0% | [13]; at 100.0 µM -1% | [14]; at 1.2 µM -1% | [14]; at 3.7 µM 1% | [14]; at 11.0 µM -2% | [14]; at 33.0 µM 0% | [14]; at 100.0 µM 0% | [15]; [17] 10% | [15]; [18] 35% | [16]; at 1.2 µM -4% | [16]; at 3.7 µM 0% | [16]; at 11.0 µM -2% | [16]; at 33.0 µM -3% | [16]; at 100.0 µM -3%

Cc1cc(C)nc(NS(=O)(=O)c2ccc(Nc3c4ccccc4nc4c(C(=O)NCCO)cccc34)cc2)n1
inactive: [1]; at 1.2 µM -2% | [1]; at 3.7 µM -1% | [1]; at 11.0 µM 2% | [1]; at 33.0 µM 21% | [1]; at 100.0 µM 59% | [2]; at 1.2 µM -1% | [2]; at 3.7 µM -2% | [2]; at 11.0 µM -2% | [2]; at 33.0 µM -35% | [2]; at 100.0 µM -9% | [3]; at 1.2 µM -3% | [3]; at 3.7 µM 0% | [3]; at 11.0 µM 1% | [3]; at 33.0 µM 3% | [3]; at 100.0 µM -14% | [4]; at 1.2 µM 0% | [4]; at 3.7 µM -1% | [4]; at 11.0 µM -2% | [4]; at 33.0 µM -1% | [4]; at 100.0 µM 32% | [5]; at 1.2 µM -1% | [5]; at 3.7 µM 1% | [5]; [17] -17% | [5]; at 11.0 µM 6% | [5]; at 33.0 µM 25% | [5]; at 50.0 µM 39.2% | [5]; at 100.0 µM 68% | [6]; at 1.2 µM -1% | [6]; at 3.7 µM -1%
active: [5]; [18] 91%
